S1P4 ag: S1P4 receptor agonists, primary screen, cell-based. Sphingosine 1-phosphate receptor 4 (Homo sapiens), O95977. S1P4-expressing cell line, agonist reporter assay. activation, % at 4.98 µM. 220,000 tested, 0.35% active; in the data active means activation above about 11%;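 further: 0% = DMSO vehicle and 100% = reference agonist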
Target sequence (O95977 whole entry, looked up): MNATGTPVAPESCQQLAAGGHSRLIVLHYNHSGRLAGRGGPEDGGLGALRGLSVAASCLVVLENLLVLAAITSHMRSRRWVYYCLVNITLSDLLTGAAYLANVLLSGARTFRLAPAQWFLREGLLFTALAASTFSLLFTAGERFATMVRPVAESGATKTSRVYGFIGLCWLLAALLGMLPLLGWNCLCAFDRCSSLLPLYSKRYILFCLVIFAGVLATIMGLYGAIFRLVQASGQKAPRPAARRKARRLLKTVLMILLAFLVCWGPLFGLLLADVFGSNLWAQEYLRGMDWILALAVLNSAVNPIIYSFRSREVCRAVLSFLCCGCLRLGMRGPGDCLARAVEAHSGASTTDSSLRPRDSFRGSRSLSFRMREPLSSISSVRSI
GALR2 blocker: GALR2 antagonists in receptor-expressing cells, primary screen | Galanin receptor type 2 (Homo sapiens), O43603 | antagonist mode | inhibition, % at 4 µM | 140,000 tested, 0.39% active;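 further: cells stimulated with galanin 1-16 at roughly its EC80; 0% = agonist challenge control and 100% = basal control without agonist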
S1P4 antagonist: S1P4 receptor antagonists, primary screen, cell-based. Sphingosine 1-phosphate receptor 4 (Homo sapiens), O95977. S1P4-expressing cells, antagonist mode, reporter read-out. inhibition, % at 4.98 µM. 220,000 tested, 0.26% active. AID 1510, 2009; in the data active means inhibition above about 29%;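 further: 0% = wells stimulated with agonist and 100% = vehicle wells without agonist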
GALR2 agonist: GALR2 receptor agonists, primary screen, cell-based; activation, % (test concentration not listed); 140,000 tested, 0.48% active; Galanin receptor type 2 (Homo sapiens), O43603; GALR2-expressing cells, agonist activation read-out; AID 803, 2007; in the data active means activation above about 5%, passing the limit was not always enough;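 further: 0% = vehicle buffer wells and 100% = reference agonist at full effect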
S1P3 antag: S1P3 receptor antagonists, primary screen, cell-based; Sphingosine 1-phosphate receptor 3 (Homo sapiens), Q99500; CHO S1P3 NFAT-BLA reporter, FRET fluorescence, antagonist mode; inhibition, % at 4.98 µM; 170,000 tested, 0.27% active;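 active means inhibition above the plate cutoff, the mean inhibition of test wells on that plate plus 3 SD, cut at about 28% in these data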;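 further: cells challenged with S1P at its EC80 of 0.8 µM; blue over green emission ratio from cleaved BLA substrate after 4 h stimulation; 0% = S1P-stimulated wells and 100% = unstimulated DMSO-only wells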
GALR2 agon conf: GALR2 agonists, retest of hits, confirmation, cell-based | activation, % at 5.6 µM | shares compounds with GALR2 agonist | 460 tested, 10% active | GALR2-expressing cells, agonist activation; in the data active means activation above about 8.4%;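 further: 0% = buffer-only vehicle wells and 100% = full reference agonist response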
BLA act counter: activators of NFAT-driven beta-lactamase reporter, confirmation, counter-screen for GALR2 agonist project, CHO NFAT-bla cells, FRET readout. 460 tested, 10% active. activation, % at 5.6 µM. shares compounds with GALR2 agonist. beta-lactamase FRET activation;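 active means activation above the screen-wide mean activation plus 3 SD, cut at about 8% in these data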;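 further: 0% = DMSO with PBS wells and 100% = thapsigargin positive control wells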
GALR2 ant conf: GALR2 antagonists, retest of hits, confirmation, cell-based; GALR2-expressing cells, antagonist mode, inhibition; shares compounds with GALR2 blocker; 480 tested, 60% active; inhibition, % at 4 µM;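 further: cells stimulated with galanin at about its EC80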
BLA inh counter: inhibitors of NFAT-driven beta-lactamase reporter, confirmation, counter-screen for GALR2 antagonist project, CHO NFAT-bla cells, FRET readout. 480 tested, 36% active. shares compounds with GALR2 blocker. thapsigargin-stimulated. AID 867, 2007. inhibition, % at 4.2 µM;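 active means inhibition above the mean inhibition across tested compounds plus 3 SD, cut at about 27% in these data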;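 further: 0% = 500 nM thapsigargin stimulated wells and 100% = unstimulated BSA only wells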
Numbers without * were called inactive. An excerpt weighted towards active compounds, which were near 1.3% of everything screened. Unless noted, no stated cut-off is given here; in the data, active means inhibition above about 27%; inactive means the rest.

Screening COc1cc(CN2CCN(c3cc(C)ccc3C)CC2)ccc1O returned S1P4 ag 1, GALR2 blocker 7, S1P4 antagonist -11, GALR2 agonist 49*, S1P3 antag 2, GALR2 agon conf -1 and BLA act counter -2.
For CCP(=S)(CC)c1ccc(N(C)C)cc1 the results were S1P4 ag 1, S1P4 antagonist -20 and S1P3 antag -2.
Screening Cc1cccc(C)c1OP(N)(=O)OCC(F)(F)F (stereo unspecified) returned S1P4 ag 0, GALR2 blocker 3, S1P4 antagonist -6, GALR2 agonist -1 and S1P3 antag 5.
Screening Cc1ccc2c(c1)C1CN(C)CCC1N2C(=O)CCCN1C(=O)c2cccc3cccc(c23)C1=O (stereo unspecified) returned S1P4 ag 1, S1P4 antagonist 18 and S1P3 antag -4.
For CC(=O)N1CN2CN(C1)CN(C(C)=O)C2 the results were S1P4 ag 0, GALR2 blocker 3, S1P4 antagonist -3, GALR2 agonist 0 and S1P3 antag -2.
Screening COCCCn1c(N)c(C(=O)OCCOC)c2nc3ccccc3nc21 returned S1P4 ag 2, GALR2 blocker 8, S1P4 antagonist -30, GALR2 agonist 1 and S1P3 antag -7.
`CCCNC(=O)c1c(N)n(Cc2ccco2)c2nc3ccccc3nc12` gave S1P4 ag 3, GALR2 blocker -8, S1P4 antagonist 3, GALR2 agonist 18*, GALR2 agon conf 5 and BLA act counter 11*.
`Cc1cc(OCCN2CC2)c2ccccc2n1` gave S1P4 ag 1, S1P4 antagonist -16 and S1P3 antag -8.
Screening COCCCNC(=O)c1c(NC(=O)c2ccco2)n(Cc2ccccc2)c2nc3ccccc3nc12 returned S1P4 ag 3, GALR2 blocker 5, S1P4 antagonist 1, GALR2 agonist 9, S1P3 antag -6, GALR2 agon conf 2 and BLA act counter 2.
For Cc1ccc(C2=NC(C)(C)N3C2C3c2ccc([N+](=O)[O-])cc2)cc1 (stereo unspecified) the results were S1P4 ag 1, GALR2 blocker 2, S1P4 antagonist -11, GALR2 agonist 10*, S1P3 antag -8, GALR2 agon conf -1 and BLA act counter -2.
`O=C(c1ccccc1)C(CN1CCCC1)c1ccccc1` (stereo unspecified) gave S1P4 ag 0, GALR2 blocker 30*, S1P4 antagonist 0, GALR2 agonist 1, S1P3 antag -4, GALR2 ant conf 29* and BLA inh counter 25.
`CCCCNC(=O)c1c(N)n(CCCOC)c2nc3ccccc3nc12` gave S1P4 ag 3, GALR2 blocker -15, S1P4 antagonist -28, GALR2 agonist 9.4*, GALR2 agon conf 4 and BLA act counter 14*.
Cc1ccc(-c2nc3ccccc3c(=O)n2-c2ccccn2)cc1 was read as S1P4 ag 0, GALR2 blocker -4, S1P4 antagonist -9, GALR2 agonist -1 and S1P3 antag -14.
`Cc1nc2c(=O)n(C)c(=O)nc-2n(C)n1` gave S1P4 ag 2, GALR2 blocker 100*, S1P4 antagonist 97*, GALR2 agonist 5, GALR2 ant conf 100* and BLA inh counter 100*.
